Laboratory results reported in PubChem BioAssay (NCI).
About 79,000 compounds went through this panel and 15% of them were active in at least one assay; those are over-represented in the sample as a whole. No stated cut-off is given here; in the data, active means growth inhibition above about 70%; inactive means the rest.

Assays:
[1] = NCI Yeast Anticancer Drug Screen. Data for the rad50 strain (AID 155);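 further: 0% = growth of vehicle-only cultures of the same strain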; conditions: S. cerevisiae rad50 strain growth inhibition; at 50.0 µM; hits give high values
Method in brief: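 Genetically altered yeast (DNA repair pathway); compound treatment; growth inhibition vs vehicle ctrl.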

[2] = NCI Yeast Anticancer Drug Screen. Data for the mec2-1 strain (AID 157); conditions: S. cerevisiae mec2-1 strain, at 50.0 µM, hits give high values
Method in brief: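 Cells of the genetically defined mec2-1 yeast strain are incubated with test compound. Inhibition of growth is calculated against vehicle-treated controls.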

[3] = NCI Yeast Anticancer Drug Screen. Data for the sgs1 mgt1 strain (AID 161);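 further: 0% = growth of cultures given vehicle only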; conditions: S. cerevisiae sgs1 mgt1 strain, at 50.0 µM, hits give high values
Method in brief: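 Read-out: growth inhibition vs vehicle controls. Cells: mutant yeast strain deficient in DNA damage repair.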

[4] = NCI Yeast Anticancer Drug Screen. Data for the cln2 rad14 strain (AID 165);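 further: 0% = growth equal to vehicle treated cultures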; conditions: S. cerevisiae cln2 rad14 strain, at 50.0 µM, hits give high values
Method in brief: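 The screen exposed genetically defined yeast (cln2 rad14) to test compounds and scored growth inhibition relative to vehicle-treated controls.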

[5] = NCI Yeast Anticancer Drug Screen. Data for the bub3 strain (AID 167); conditions: S. cerevisiae bub3 mutant strain, at 50.0 µM, hits give high values
Method in brief: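 Yeast carrying a defined mutation is treated with each compound, and growth is compared with that of vehicle-exposed cells to give inhibition.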

[6] = NCI Yeast Anticancer Drug Screen. Data for the mlh1 rad18 strain (AID 175); conditions: S. cerevisiae mlh1 rad18 strain growth inhibition; at 50.0 µM; hits give high values
Method in brief: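 Compound-treated yeast growth, normalised to vehicle controls. Strain bears defined DNA repair mutations.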

Measured: growth inhibition

N#C/C(=C\c1ccco1)C(=O)Nc1ccc(Br)cc1
inactive: [1] 27.9% | [2] -3.75% | [3] 1.65% | [4] -35.8% | [5] 9.1% | [6] 23.8%

O=C(C[N+]1(c2ccccc2)CCOCC1)c1ccccc1
inactive: [1] 28.4% | [2] 5.6% | [3] -13.8% | [4] 4.7% | [5] -4.25% | [6] 21.1%

C=CCNC(=S)Nc1ccc(OC(=O)NC(C)(C)C)cc1
inactive: [1] 2% | [2] 29.4% | [3] 26.4% | [4] -16.8% | [5] 25.3% | [6] 0.1%

O=[N+]([O-])c1ccc(O)c(N=Cc2ccc(C=Nc3cc([N+](=O)[O-])ccc3O)cc2)c1
inactive: [1] -24.9% | [2] -19.8% | [3] -13.8% | [4] 1.2% | [5] -5.1% | [6] -17.6%

Cc1cc(N)c(NC2OC(CO)C(O)C2O)cc1C (stereo unspecified)
inactive: [1] -25.1% | [2] 0.8% | [3] 4.75% | [4] -43.1% | [5] 41.1% | [6] 19.7%

N#Cc1nnn(-c2ccccc2)n1
inactive: [1] 24.2% | [2] 13.5% | [3] 2.9% | [4] -15.7% | [5] 4% | [6] 22.5%

CC(C)(CCC(=O)O)CCC(=O)O
inactive: [1] 16.3% | [2] 17.6% | [3] 15.8% | [4] -6.05% | [5] -4% | [6] 36%

Cc1cc(NC(=O)NC(=O)c2ccccc2NC(=O)CN)ccc1Oc1ncc(Br)cn1
inactive: [1] 6% | [2] -13.8% | [3] 40.3% | [4] 11.4% | [5] 15.1% | [6] -43.5%

COc1ccccc1NC(=S)N/N=C/c1cccc(C)n1
inactive: [1] 9.45% | [2] -9.9% | [3] 20.1% | [4] -3.7% | [5] 5.5% | [6] 40%

Cc1cccc(NC(=O)/C=C/C(=O)O)c1
inactive: [1] -31.9% | [2] -41% | [3] -17.9% | [4] -20.9% | [5] -29.6% | [6] -45.1%

NNC(=S)NNc1ccccc1
inactive: [1] 12.2% | [2] 42.4% | [3] 56.1% | [4] -2.65% | [5] 20.4% | [6] 42.7%

c1ccc2[nH]c3[nH]c4[nH]c5ccccc5[nH]c4[nH]c3[nH]c2c1
inactive: [1] -29.2% | [2] -9.2% | [3] -20.6% | [4] -6.2% | [5] -8.5% | [6] -11.8%

CC(C)=CCCC(C)C=O (stereo unspecified)
inactive: [1] -11.6% | [2] -41.2% | [3] -19.4% | [4] 4% | [5] -20.1% | [6] 1.3%

CN(C)c1nc(=O)c2c(ccc3ccccc32)o1
inactive: [1] 26.2% | [2] 24.3% | [3] 7.6% | [4] 14.7% | [5] 0.55% | [6] -3.7%

COc1ccc([N+](=O)[O-])c2c(NCCC[N+](C)(C)[O-])c3ccccc3nc12
inactive: [1] 24.9% | [2] -13.3% | [3] 3.05% | [4] -46.8% | [5] -19.2% | [6] 19.7%

CC[n+]1c([S-])nn(C)c1-c1cnccn1
inactive: [1] -2.8% | [2] -4.9% | [3] -9.05% | [4] -13.9% | [5] 24% | [6] -12.5%

COc1ncnc2ncn(C)c12
inactive: [1] 4.9% | [2] 18% | [3] -1.25% | [4] -12.9% | [5] 6.95% | [6] 0.2%

Clc1cccc(NNc2cccc(Cl)c2)c1
inactive: [1] -11.5% | [2] -16.8% | [3] -13.8% | [4] -66.2% | [5] 7.25% | [6] -25.9%

N#CC(C#N)=CNC(=S)c1ccncc1
inactive: [1] -21.1% | [2] -33.6% | [3] -19.6% | [4] 6.7% | [5] -4.85% | [6] -24.2%

CCOC(=O)Cc1ccc(OC)c(OC)c1
inactive: [1] 3.45% | [2] -7.05% | [3] 3.9% | [4] -17.1% | [5] -2.8% | [6] 1.4%

C=C(C)C(=O)OC1CC2(C)OC2CC(OC(C)=O)/C(C)=C/C2OC(=O)C(=C)C21 (stereo unspecified)
inactive: [1] 20.8% | [2] 49.7% | [3] 31.7% | [4] 39.5% | [5] 46.6% | [6] -7.5%

FC(F)(F)C[P+](c1ccccc1)(c1ccccc1)c1ccccc1
inactive: [1] 40.9% | [2] 13.1% | [3] 15.3% | [4] 16.9% | [5] 11.5% | [6] 26%

c1ccc(CNCCNCc2ccccn2)nc1
inactive: [1] 25.4% | [2] 7.45% | [3] 16.1% | [4] -61.1% | [5] -1.15% | [6] 16.8%

CC(=O)OCC(NC(=O)C(N)CC(=O)O)C(=O)NCC(=O)Oc1ccc([N+](=O)[O-])cc1 (stereo unspecified)
inactive: [1] 13.9% | [2] 15.7% | [3] 11.8% | [4] 12% | [5] 1.9% | [6] 5.75%

O=C(O)CC(Nc1ncccn1)C(=O)O (stereo unspecified)
inactive: [1] 3.05% | [2] 6% | [3] 10.7% | [4] 24.1% | [5] -6.1% | [6] 5.4%

COc1ccc(N=Nc2c(C)c(C#N)c(=S)n(C3OC(CO)C(O)C(O)C3O)c2-c2ccccc2)cc1 (stereo unspecified)
inactive: [1] 0.55% | [2] 2.85% | [3] 20.1% | [4] 10.7% | [5] 11.8% | [6] 23.9%

CCCCCCCC(=O)NC(O)C(Cl)(Cl)C(C)Cl (stereo unspecified)
inactive: [1] 31.1% | [2] -6.35% | [3] 3.35% | [4] -21.4% | [5] -1.55% | [6] 9.35%

CCOC(=O)C(C)(C(C)=O)c1nc(=S)[nH]c(=S)[nH]1 (stereo unspecified)
inactive: [1] 4.2% | [2] 7.55% | [3] 2.1% | [4] -19.8% | [5] 7.25% | [6] -5.1%

CCC(C)C(NCc1ccccc1)C(=O)O (stereo unspecified)
inactive: [1] -8.75% | [2] 7.5% | [3] 26.9% | [4] -13.2% | [5] -18.4% | [6] -8.25%

COc1ccc(C(=O)/C=C/c2ccc(OCC(=O)O)cc2)cc1
inactive: [1] 22.6% | [2] 12.3% | [3] 18.1% | [4] 21.8% | [5] -5.75% | [6] 42.8%

COc1cccc(-c2cc(=O)c3cccnc3[nH]2)c1
inactive: [1] -49.4% | [2] 3.25% | [3] 28.8% | [4] 7.45% | [5] 26.6% | [6] 13.9%

COc1ccc(C(O)(c2ccccc2)c2nccc3ccccc23)cc1 (stereo unspecified)
inactive: [1] 6.6% | [2] 3.75% | [3] 30.4% | [4] 1.45% | [5] 10.3% | [6] -9.4%

COc1cc2ccccc2cc1CO
inactive: [1] -4.15% | [2] -4.2% | [3] -3.8% | [4] -16.1% | [5] -22.8% | [6] -0.45%

O=C(Nc1cccc(Cl)c1)Sc1c(Cl)c(Cl)c(Cl)c(Cl)c1Cl
inactive: [1] 24.4% | [2] 17.3% | [3] 26.4% | [4] 29.2% | [5] 7.3% | [6] 34.8%

CCOC(=O)c1sc2nc(-c3ccccc3)nn2c1CBr
inactive: [1] 17.1% | [2] 3.95% | [3] 11.9% | [4] 24.1% | [5] 18.6% | [6] 49.4%

NC1CC(=O)C(CC2C(=O)CC(N)CC2=O)C(=O)C1 (stereo unspecified)
inactive: [1] -1.3% | [2] 0.05% | [3] 3.35% | [4] -1.8% | [5] -1.15% | [6] -3.65%

Nc1[nH]c(=S)[nH]c(=O)c1N=Cc1ccc2c(c1)OCO2
inactive: [1] 13.2% | [2] 10% | [3] 61.4% | [4] 12.7% | [5] 16.2% | [6] 9.7%

COc1ccc(/C=N/CCl)cc1
inactive: [1] -1.55% | [2] 2% | [3] 7.05% | [4] -49.3% | [5] -22.1% | [6] -1.2%

N#CC(C#N)C1c2ccccc2Oc2ccccc21
inactive: [1] 7.1% | [2] -8.55% | [3] -4.05% | [4] -11.6% | [5] -4.95% | [6] -14.3%

CC(=O)c1ccc(N=Nc2ccc3nonc3c2N)cc1
inactive: [1] -22.5% | [2] -4.35% | [3] -20.6% | [4] -10.2% | [5] 5.25% | [6] -9.45%

O=C(O)c1cc(C(=O)O)cc(N(CCO)CCO)c1
inactive: [1] -19.1% | [2] -6.45% | [3] -6.8% | [4] -17.6% | [5] 21.8% | [6] -14.2%
